Source: PubChem BioAssay (NCATS)
Inconclusive results are not listed. Activity calls are given as the source filed them. Calls follow the shape of the dose curve; as a rule, active = well fitted inhibition curve with a large enough effect; inconclusive = small, poorly fitted or top-dose-only effect; inactive = flat fitted curve, though single readings scatter.

Key:
Experiment in all cases: qHTS profiling for inhibitors of Plasmodium falciparum proliferation (AID 504749); also: nearly all actives have a fitted effect of over 60% in size
Settings in all cases: P. falciparum in erythrocytes, SYBR Green DNA, 72 h; series mostly up to 28.7 µM
AA1029 = system: AA1029
Outline: (§1)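 Quantitative HTS: compounds pinned into medium, infected erythrocytes added (0.3% parasitemia, 2.5% hematocrit), 72 h culture at 37 C under 5% CO2. Saponin/Triton lysis with SYBR Green I, overnight RT, then fluorescence read.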

ATS95 = system: ATS95
Outline: as §1

C2A = system: C2A
Outline: as §1

CP211 = system: CP211
Outline: as §1

CP215 = system: CP215
Outline: as §1

CP217 = system: CP217
Outline: as §1

CP250 = system: CP250
Outline: as §1

CP252 = system: CP252
Outline: as §1

CP256 = system: CP256
Outline: as §1

CP269 = system: CP269
Outline: as §1

CP325 = system: CP325
Outline: as §1

CP329 = system: CP329
Outline: as §1

FAB9 = system: FAB9
Outline: as §1

ICS = system: ICS
Outline: as §1

N140 = system: N140
Outline: as §1

P93_24 = system: P93_24
Outline: as §1

PAD = system: PAD
Outline: as §1

PC15 = system: PC15
Outline: as §1

SC27B = system: SC27B
Outline: as §1

TAB165 = system: TAB165
Outline: as §1

Measured: Potency

C/C=C1\C2C=C(C)CC1(N)c1ccc(=O)[nH]c1C2 (stereo not given)
inactive: all assays above
